FBA Mtb inh: inhibits M. tuberculosis FBA enzyme. hit rate 2.3% among 360,000. purified M. tuberculosis FBA, fluorescence read-out. inhibition, % at 1 µM. AID 588726. P9WQA3; in the data active means inhibition above about 27%;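 further: 0% = vehicle and 100% = reference inhibitor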
Target sequence (P9WQA3 whole entry, looked up): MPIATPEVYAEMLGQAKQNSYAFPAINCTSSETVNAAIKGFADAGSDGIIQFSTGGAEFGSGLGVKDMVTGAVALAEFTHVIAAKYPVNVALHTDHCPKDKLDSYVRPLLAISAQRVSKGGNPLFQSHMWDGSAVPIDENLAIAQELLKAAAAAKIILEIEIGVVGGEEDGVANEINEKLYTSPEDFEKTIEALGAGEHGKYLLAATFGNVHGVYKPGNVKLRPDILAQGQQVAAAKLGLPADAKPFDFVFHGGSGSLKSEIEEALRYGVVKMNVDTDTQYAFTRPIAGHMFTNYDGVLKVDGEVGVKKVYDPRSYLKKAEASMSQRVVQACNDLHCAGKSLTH
CCHFV vOTU inh: CCHFV vOTU protease inhibition; Pep-AMC fluorescence; inhibition, % at 11.5 µM; hit rate 0.55% among 370,000; further: 0% = vehicle wells with enzyme and 100% = no enzyme wells
SARS 3CLpro inh: SARS-CoV 3CLpro protease inhibition. recombinant SARS-CoV 3CLpro, quenched FRET peptide cleavage. AID 1706. inhibition, % at 6 µM. hit rate 0.14% among 290,000. P0C6X7; in the data active means inhibition above about 12%
RecA intein inh: Mtb RecA intein splicing inhibition. P9WHJ3. cell-free RecA intein splicing, fluorescence. inhibition, % (concentration not given with the values). hit rate 0.75% among 290,000. AID 2221; in the data active means inhibition above about 30%;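 further: 0% = vehicle wells and 100% = reference inhibitor control wells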
GDH-TPI counter: counter-screen for M. tuberculosis FBA inhibitors: GDH-TPI coupled enzymes; AID 588335; inhibition, % at 4.8 µM; hit rate 1.2% among 360,000; GDH-TPI coupled enzyme counterscreen, NADH absorbance;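 further: 0% = DMSO wells and 100% = wells lacking the enzyme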
DUSP3 inh: blocks human VHR1 dual specificity phosphatase; P51452; recombinant VHR phosphatase, pNPP absorbance; inhibition, % at 13.3 µM; hit rate 0.52% among 290,000; in the data active means inhibition above about 50%
Starred values were filed as active, the others as inactive; i = inactive; / = no result shown; + = active, no number. Compounds with a hit are over-represented: about 4.7% of the library has one in this group of screens. Unless noted, no stated cut-off is given here; in the data, active means inhibition above about 30%; inactive means the rest.

SMILES	FBA Mtb inh	CCHFV vOTU inh	SARS 3CLpro inh	RecA intein inh	GDH-TPI counter	DUSP3 inh
Cc1cc(O)c(-c2cc(C(=O)Nc3sc4c(c3C(=O)NCc3ccco3)CCC4)[nH]n2)cc1C	2.2	-3.1	-0.5	-1.7	34.2*	15.0
C[C@@H]1CN([C@H](C)CO)C(=O)c2cc(Br)cnc2O[C@H]1CN(C)C	0.7	5.5	/	/	3.3	/
CN(C)[C@@H]1CCN(c2ccc3c(c2)OCCCN(C2CC2)S3(=O)=O)C1	/	3.9	/	/	/	/
C=CCN1C(=O)[C@H](CC(=O)NCCCCc2ccccc2)[C@@]2(C(=O)OCC)CCCC=C12	/	5.4	/	/	/	/
CCSc1nc2sccc2c(=O)n1-c1ccccc1	3.6	4.2	2.5	3.6	-5.4	11.3
CCCN1CCCCC(NC(=O)c2ccc(Cl)cc2Cl)C1=O (stereo unspecified)	/	-10.3	/	/	/	/
CCn1c(SCC(=O)N(C)c2ccccc2)nc2c([nH]c3ccccc32)c1=O	2.6	-2.4	-2.5	-4.3	10.2	53.4*
Cc1ccc(NC(=S)N2CCCCCC2)c(C)c1	0.2	4.5	-2.8	2.1	8.1	52.8*
O=C1N=C(N2CCN(Cc3ccccc3)CC2)S/C1=C/c1cccs1	1.6	-8.4	4.0	-3.4	28.0	21.7
Cc1ccc(NC(=O)OC(C)N2CCCCC2)cc1NC(=O)OC(C)N1CCCCC1 (stereo unspecified)	1.4	0.1	/	/	9.7	/
CC(OC(=O)c1ccc(Cl)c(S(N)(=O)=O)c1)C(=O)NCc1ccc2c(c1)OCO2 (stereo unspecified)	6.0	-9.7	/	0.8	9.2	/
CCC(=O)c1ccc(OCc2ccccc2)c(OC)c1	-2.4	10.6	-1.0	0.6	1.9	-5.7
Cc1ccc(S(=O)(=O)Nc2nc3ccccc3nc2NCC2CCCO2)cc1C (stereo unspecified)	18.6	0.7	7.0	3.9	33.3*	13.1
CCOC(=O)C1CCCN(C(=O)c2cccc(Cl)c2)CC1 (stereo unspecified)	-2.4	9.3	/	/	4.0	/
NC(=O)N/N=C/c1ccc(-c2ccc(S(=O)(=O)Nc3ncccn3)cc2)o1	8.9	-2.2	/	/	37.0*	/
CCCCn1c(=O)[nH]c(=O)c2c(C(=O)OCC)cc(-c3ccc(OC(F)F)cc3)nc21	16.9	-2.1	0.8	0.2	-1.9	3.0
Cc1cc(=O)oc2c(C(=O)/C=C\c3cccs3)c(O)ccc12	1.2	-0.7	-3.1	-2.6	42.1*	17.0
CC1Nc2ccccc2C(=O)N1NC(=O)c1ccc(Br)cc1 (stereo unspecified)	2.2	-5.8	8.1	1.7	-0.3	-17.0
CN(C)CCCn1c(N)c(S(=O)(=O)c2ccccc2)c2nc3ccccc3nc21	113.3*	-212.0	2.2	11.3	19.9	0.9
O=[N+]([O-])c1ccc(Nc2nc(N/N=C\c3ccc4c(c3)OCO4)nc(N3CCCCC3)n2)cc1	-1.2	12.6	4.3	0.9	34.7*	28.7
O=C(Nc1ccc(-n2cnnn2)cc1)C1CCCCC1	-0.5	2.9	-0.4	-1.6	-4.4	51.6*
CCOC(=O)c1cc2c(=O)n3ccccc3nc2n(CCCOC)c1=NC(=O)C(C)(C)C	+	-152.3	0.8	i	16.4	7.3
CCOC(=O)c1c(NCC2CCCO2)c2ccccc2[nH]c1=O (stereo unspecified)	-3.4	-8.3	1.2	-3.2	3.5	29.6
Cc1cc(=O)oc2c(C(=O)/C=C/c3ccccc3)c(O)ccc12	7.6	0.8	-4.6	-5.2	1.7	12.9
Cc1nnc(NC(=O)c2oc3c(ccc4ccccc43)c2C)s1	14.7	-4.5	-0.3	0.4	32.2*	0.8
SMILES	FBA Mtb inh	CCHFV vOTU inh	SARS 3CLpro inh	RecA intein inh	GDH-TPI counter	DUSP3 inh
COc1cc(/C=C2\S/C(=N/S(=O)(=O)c3ccccc3)NC2=O)c([N+](=O)[O-])cc1OC	-1.6	3.8	-6.3	-6.3	43.4*	-7.5
CN(C)CCCN=c1cc(-c2ccccc2)oc2ccc(Cl)cc12	2.9	8.9	8.8	/	7.5	22.7
N=C1/C(=C\c2coc3ccccc3c2=O)C(=O)N=C2SC(c3ccncc3)=NN12	7.8	21.8	4.2	-1.2	32.1*	15.0
CCCCCc1cc(=O)oc2c(C(CCN(CC)CC)c3ccc(N(C)C)cc3)c(OC)cc(OC)c12 (stereo unspecified)	4.0	14.7	/	11.9	10.9	-16.6
C=CCC[C@H](CCCCC)OC(=O)/C=C/[C@@H](O)[C@H](O)C[C@H](O)CC=C	/	14.6	/	/	/	/
COc1ccc(/C=N/N=C/c2ccc(OC)c(O)c2)cc1O	-1.5	27.1	5.0	-1.1	49.5*	6.4
O=C(O)C1CCc2sc3[nH]c(=S)n(-c4ccccc4)c(=O)c3c21 (stereo unspecified)	4.5	-0.5	1.9	-1.6	33.8*	-6.5

Assay outcomes: PubChem BioAssay, several laboratories
